Source: PubChem BioAssay (NCATS)
Records with an inconclusive call do not appear. A call without a number means that no potency is given here. Active and inactive are the calls of the source. Calls follow the shape of the dose curve; as a rule, active = well fitted curve in the direction sought with a large enough effect; inconclusive = small, poorly fitted or top-dose-only effect, or another doubt; inactive = no such curve, though single readings can be large; an effect the other way counts as inactive or inconclusive.

Biological target: Luciferin 4-monooxygenase (Photinus pyralis) (UniProt P08659)
Assay: Primary firefly luciferase (FLuc) qHTS assay for identification of artifact compounds. (AID 1845220); also: nearly all actives have a fitted effect of over 60% in size
Settings: purified firefly luciferase, luminescence, 5 min; series mostly up to 54.1 µM
Summary of the method: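 In this counter-screen for luciferase artifacts, test compounds met substrate (10 uM each luciferin and ATP) before 10 nM enzyme started the reaction. Light output was measured 5 min later.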

With CN(C)c1cccc(-c2c3c(=O)n(-c4ccccc4Cl)[nH]c3cc(=O)n2C)c1 as the molecule, how does the Potency read?
The Potency was “inactive”.

Which Potency does the source give for NCc1c[nH]c(=S)n1C1CCc2c(F)cc(F)cc2C1 (stereo not given) here?
The Potency was “inactive”.

Which Potency does the source give for COc1ccc2cc(OCC3(C(=O)O)CN(C(=O)c4ccc(F)cc4)C3)ccc2c1 here?
Its Potency is “inactive”.

With Cc1ccc2c(c1)C=Cc1cc(C)ccc1C2c1cn(Cc2ccc(C(=O)Nc3nn[nH]n3)o2)c(=O)[nH]c1=S as the molecule, how does the Potency read?
Its Potency is “inactive”.

Which Potency does the source give for CC(=O)N[C@H]1CCN(c2ccc(C3=NOC(CN[S+](=O)([O-])C(C)C)C3)cc2F)C1 (stereo not given in full) here?
The Potency was “inactive”.

For C[C@H]1[C@H](C)CC[C@]2(C(=O)O)CC[C@]3(C)C(=CC[C@@H]4[C@@]5(C)C[C@@H](O)[C@H](O)[C@@](C)(CO)[C@@H]5CC[C@]43C)[C@H]12, which Potency is on record?
Its Potency is “inactive”.

For C/C=C/C=C/C=C/C(=O)O[C@@H]1C=C(CO)C(O)(C(=O)O)[C@@]2(C)CCCC(C)(C)[C@H]12 (stereo not given in full), which Potency is on record?
Its Potency is “inactive”.

With CCOC(=O)[C@H](CCc1ccccc1)N[C@@H](C)C(=O)N1C2CCCCC2C[C@H]1C(=O)O (stereo not given in full) as the molecule, how does the Potency read?
Its Potency is “inactive”.

For C#C[C@]1(O)CC[C@H]2[C@@H]3CCC4=C/C(=N/O)CC[C@@H]4[C@H]3CC[C@@]21CC, which Potency is on record?
The Potency was “inactive”.

Which Potency does the source give for COc1cccc(-c2ccc([C@@H](Oc3cc(-c4ccc(C[C@H](N)C(=O)O)cc4)nc(N)n3)C(F)(F)F)cc2)c1 here?
The Potency was “inactive”.

For CC(C)c1nc(N(C)S(C)(=O)=O)nc(-c2ccc(F)cc2)c1/C=C/[C@@H](O)C[C@@H](O)CC(=O)O, which Potency is on record?
The Potency was “inactive”.

For CC(C)C(=O)c1cn(CC(=O)COc2ccc(Oc3ccccc3)cc2)c2ccc(C(=O)O)cc12, which Potency is on record?
The Potency was “inactive”.

For N#CC1C(=O)Nc2scc(-c3ccc(-c4ccccc4O)cc3)c2C1=O (stereo not given), which Potency is on record?
The Potency was “inactive”.

System: not listed separately
Assay: Primary fluorescence-based thiol-reactive (MSTI) qHTS assay for identification of artifact compounds. (AID 1845221); also: nearly all actives have a fitted effect of over 65% in size; also: potency is read from the fitted curve at half-maximal effect
Settings: MSTI thiol-reactivity probe, 1 h; series mostly up to 53.8 µM
Summary of the method: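 Curve-fitted percent inhibition (4-parameter Hill) derived from fluorescence, Ex 525/Em 598 nm, scaled with Acetyl-MSTI and MSTI; 1 h incubation at room temperature.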

Which Potency does the source give for CN(C)c1cccc(-c2c3c(=O)n(-c4ccccc4Cl)[nH]c3cc(=O)n2C)c1 here?
The Potency was 1890 nM (active).

With COc1ccc2cc(OCC3(C(=O)O)CN(C(=O)c4ccc(F)cc4)C3)ccc2c1 as the molecule, how does the Potency read?
The Potency was “inactive”.

For Cc1ccc2c(c1)C=Cc1cc(C)ccc1C2c1cn(Cc2ccc(C(=O)Nc3nn[nH]n3)o2)c(=O)[nH]c1=S, which Potency is on record?
The Potency was “inactive”.

With C[C@H]1[C@H](C)CC[C@]2(C(=O)O)CC[C@]3(C)C(=CC[C@@H]4[C@@]5(C)C[C@@H](O)[C@H](O)[C@@](C)(CO)[C@@H]5CC[C@]43C)[C@H]12 as the molecule, how does the Potency read?
Its Potency is “inactive”.

Which Potency does the source give for C/C=C/C=C/C=C/C(=O)O[C@@H]1C=C(CO)C(O)(C(=O)O)[C@@]2(C)CCCC(C)(C)[C@H]12 (stereo not given in full) here?
Its Potency is “inactive”.

Which Potency does the source give for CCOC(=O)[C@H](CCc1ccccc1)N[C@@H](C)C(=O)N1C2CCCCC2C[C@H]1C(=O)O (stereo not given in full) here?
The Potency was “inactive”.

Which Potency does the source give for NC(=O)c1cccc(-c2cc(O)cc(OC(=O)NC3CCCCC3)c2)c1 here?
Its Potency is “inactive”.

For C#C[C@]1(O)CC[C@H]2[C@@H]3CCC4=C/C(=N/O)CC[C@@H]4[C@H]3CC[C@@]21CC, which Potency is on record?
The Potency was “inactive”.

For COc1cccc(-c2ccc([C@@H](Oc3cc(-c4ccc(C[C@H](N)C(=O)O)cc4)nc(N)n3)C(F)(F)F)cc2)c1, which Potency is on record?
The Potency was “inactive”.

With CC(C)c1nc(N(C)S(C)(=O)=O)nc(-c2ccc(F)cc2)c1/C=C/[C@@H](O)C[C@@H](O)CC(=O)O as the molecule, how does the Potency read?
The Potency was “inactive”.

Which Potency does the source give for CC(C)C(=O)c1cn(CC(=O)COc2ccc(Oc3ccccc3)cc2)c2ccc(C(=O)O)cc12 here?
The Potency was “inactive”.

With N#CC1C(=O)Nc2scc(-c3ccc(-c4ccccc4O)cc3)c2C1=O (stereo not given) as the molecule, how does the Potency read?
The Potency was “inactive”.
